Among the test systems are SK-MEL-2 melanoma; EKVX NSCLC; SN12C renal; UO-31 renal; TK-10 renal; ACHN renal; CAKI-1 renal; A498 renal; CCRF-CEM leukemia; MOLT-4 leukemia; SR leukemia; RPMI-8226 leukemia; OVCAR-8 ovarian; OVCAR-5 ovarian; SK-OV-3 ovarian; IGROV1 ovarian; OVCAR-3 ovarian; HS 578T breast; NCI/ADR-RES ovarian.
Holding throughout (experiment): NCI-60 one-dose screen, 48 h (100 = growth as untreated, 0 = no growth, -100 = all killed)
Conditions in all cases: 10 µM unless noted

Compounds without any hit were thinned out: in the full panel of roughly 83,000, 20% have a hit.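 Growth was measured after 48 h exposure to one concentration of compound in 96-well plates. Values under 10 count as active.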 Unmarked numbers belong to inactive results. Activity calls are given as the source filed them.

Regarding `Cc1nc(Cl)cc(N(c2cc(Cl)nc(C)n2)c2ncc(C(=O)Nc3c(C)cccc3Cl)s2)n1`, the growth is 87.4% with SK-MEL-2 melanoma; 84.7% in the assay on EKVX NSCLC; 37.5% in the assay with SN12C renal; 24.8% in the assay on UO-31 renal; 36.7% with TK-10 renal; 14.1% with ACHN renal. Moreover, the growth was 4% (active) in the assay with CAKI-1 renal; 35.6% with A498 renal; 53.7% in the assay with CCRF-CEM leukemia; 40.6% with MOLT-4 leukemia; 86.9% with SR leukemia; 50.8% in the assay on RPMI-8226 leukemia. Moreover, the growth with OVCAR-8 ovarian was 63.1%; in the assay with OVCAR-5 ovarian, 38.5%; with SK-OV-3 ovarian it was 39.8%; in the assay on IGROV1 ovarian, -22% (active); in the assay on OVCAR-3 ovarian, 49.9%; with HS 578T breast it was -1.46% (active). The growth with NCI/ADR-RES ovarian is 59.3%.
For `O=S(=O)(/N=c1/n(-c2ccccc2)nc2n1CCN2C1=NCCN1)c1ccc(-c2ccccc2)cc1`, the growth with SK-MEL-2 melanoma was 115%; in the assay on EKVX NSCLC, 95.9%; with SN12C renal it was 93.6%; in the assay with UO-31 renal it was 84.4%; with TK-10 renal, 108%; in the assay with ACHN renal, 101%. Moreover, the growth in the assay on CAKI-1 renal is 92%; in the assay on A498 renal, 82.9%; in the assay with CCRF-CEM leukemia it was 94.7%; in the assay with MOLT-4 leukemia, 95.1%; in the assay on SR leukemia, 67.4%; in the assay with RPMI-8226 leukemia, 96.8%. For the same compound, the growth with OVCAR-8 ovarian is 103%; in the assay on OVCAR-5 ovarian, 96.6%; with SK-OV-3 ovarian, 100%; with IGROV1 ovarian it was 95.4%; in the assay on OVCAR-3 ovarian it was 101%; in the assay with HS 578T breast, 93.4%. Besides, the growth with NCI/ADR-RES ovarian is 104%.
Turning to `C[C@H]1[C@H](C)CC[C@]2(C(=O)O)CC[C@]3(C)C(=CC[C@@H]4[C@@]5(C)C/C(=C/c6cccnc6)[C@H](O)C(C)(C)[C@@H]5CC[C@]43C)[C@H]12`, the growth was -28.1% [100 µM] (active) in the assay with SK-MEL-2 melanoma; 15.8% [100 µM] in the assay on EKVX NSCLC; 3% [100 µM] (active) in the assay with SN12C renal; -77% [100 µM] (active) in the assay with UO-31 renal; 8.85% [100 µM] (active) with TK-10 renal; 4.57% [100 µM] (active) in the assay with ACHN renal. For the same compound, the growth was 7.71% [100 µM] (active) in the assay on CAKI-1 renal; 19% [100 µM] in the assay with A498 renal; -1.43% [100 µM] (active) with CCRF-CEM leukemia; 2.42% [100 µM] (active) with MOLT-4 leukemia; 25.4% [100 µM] in the assay on SR leukemia; -4.1% [100 µM] (active) with RPMI-8226 leukemia. Besides, the growth in the assay on OVCAR-8 ovarian is 12.4% [100 µM]; with OVCAR-5 ovarian it was -13.7% [100 µM] (active); with SK-OV-3 ovarian, 5.9% [100 µM] (active); in the assay on IGROV1 ovarian, 7.23% [100 µM] (active); in the assay with OVCAR-3 ovarian it was -39% [100 µM] (active); in the assay with HS 578T breast, 4.34% [100 µM] (active). In the assay with NCI/ADR-RES ovarian, the growth was 1.11% [100 µM] (active).
In the case of `CCOC(=O)c1cc(C(=O)c2ccc(OC)c(OC)c2)n2ccc(-c3ccccn3)cc12`, the growth in the assay on SK-MEL-2 melanoma is 70.9%; with EKVX NSCLC it was 92.2%; in the assay with SN12C renal it was 60.6%; in the assay on UO-31 renal it was 76.3%; in the assay with TK-10 renal, 55.4%; in the assay on ACHN renal, 30%. In addition, the growth is 78.7% with CAKI-1 renal; 42.1% in the assay with A498 renal; 111% in the assay on CCRF-CEM leukemia; 124% in the assay with MOLT-4 leukemia; 75.8% in the assay with SR leukemia; 72.9% in the assay on RPMI-8226 leukemia. Further, the growth was 37% with OVCAR-8 ovarian; 84% in the assay on OVCAR-5 ovarian; 6.14% (active) in the assay with SK-OV-3 ovarian; 54.7% with IGROV1 ovarian; 78.5% in the assay with OVCAR-3 ovarian; 64.2% in the assay on HS 578T breast. The growth with NCI/ADR-RES ovarian is 65.6%.
Turning to `O=C(N=c1n(-c2ccccc2)nc2n1CCN2C1=NCCN1)c1ccc(Cl)cc1`, the growth was 106% in the assay on SK-MEL-2 melanoma; 93.9% in the assay with EKVX NSCLC; 80.1% with SN12C renal; 57.9% in the assay on UO-31 renal; 89.5% in the assay with TK-10 renal; 96.7% in the assay on ACHN renal. Also, the growth in the assay with CAKI-1 renal is 79.2%; in the assay on A498 renal, 68.3%; with CCRF-CEM leukemia it was 77.8%; in the assay with MOLT-4 leukemia it was 77.7%; in the assay on SR leukemia it was 43.6%; in the assay on RPMI-8226 leukemia, 91.9%. Besides, the growth in the assay on OVCAR-8 ovarian is 98.7%; with OVCAR-5 ovarian it was 95.9%; with SK-OV-3 ovarian, 90.2%; with IGROV1 ovarian, 58%; with OVCAR-3 ovarian, 91.7%; in the assay on HS 578T breast, 93.1%. In addition, in the assay with NCI/ADR-RES ovarian, the growth is 93.6%.
For `Cc1cc2c(C(C)C)c(O)c(O)c(C=NCc3ccoc3)c2c(O)c1-c1c(C)cc2c(C(C)C)c(O)c(O)c(C=NCc3ccco3)c2c1O`, the growth in the assay with SK-MEL-2 melanoma is 45.4%; with EKVX NSCLC, 23.6%; with SN12C renal it was 40.5%; in the assay on UO-31 renal, 36.2%; in the assay on TK-10 renal, 45.8%; in the assay with ACHN renal, 25.3%. Further, the growth is 54% with CAKI-1 renal; 80.1% in the assay on A498 renal; 21% in the assay on CCRF-CEM leukemia; 14.5% in the assay on MOLT-4 leukemia; 13.9% in the assay on SR leukemia; 33.5% in the assay on RPMI-8226 leukemia. The growth is 30.2% in the assay with OVCAR-8 ovarian; 68.9% in the assay on OVCAR-5 ovarian; 54.4% in the assay with SK-OV-3 ovarian; 46.5% in the assay with IGROV1 ovarian; 25.9% with OVCAR-3 ovarian; 45% with HS 578T breast. In addition, the growth with NCI/ADR-RES ovarian was 44.4%.
